The sample as a whole holds a higher share of hits than the screen did.
TbPYK inhibitor – inhibitors of Trypanosoma brucei pyruvate kinase; Q57TT1; 410,000 tested, 0.12% active; TbPYK enzyme, Kinase-Glo Plus ATP luminescence, 45 min; Potency, µM (highest dose often 76.8 µM), without a hit: top-dose activity, negative = inhibition, actives largely listed as inhibitors; note: potency is the fitted concentration of half-maximal effect; % is set by controls: 0 for no effect and ±100 for the full control effect; nearly all actives have a fitted effect of over 50% in size
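Luminescence from Kinase-Glo Plus, added after a 45-minute room-temperature reaction, served as the end-point read-out. The enzyme and substrate were preincubated with compound before ADP (130 uM final) initiated turnover. Concentration-effect curves came from normalized qHTS data.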
Shiga inhibitor – inhibitors of Shiga toxin in Vero cells. AID 2315. inhibition, % at 38.7 µM. Vero cells, Shiga toxin protein synthesis inhibition reporter. 290,000 tested, 9.2% active; in the data active = inhibition mostly above about 28%, no sharp cut-off; inactive = mostly below about 43%; note: 0% is about no effect
LmPK inhibitor – blocks Leishmania mexicana pyruvate kinase activity | purified LmPK, Kinase-Glo ATP luminescence, 1 h | 290,000 tested, 0.37% active | Q27686 | AID 1721 | Potency, µM (series often up to 57.5 µM), for the others: at the top dose activity change, negative = inhibition, hits mostly inhibitors; note: potency is the fitted concentration of half-maximal effect; % is set by controls: 0 for no effect and ±100 for the full control effect
Target sequence (Q27686 whole entry, looked up): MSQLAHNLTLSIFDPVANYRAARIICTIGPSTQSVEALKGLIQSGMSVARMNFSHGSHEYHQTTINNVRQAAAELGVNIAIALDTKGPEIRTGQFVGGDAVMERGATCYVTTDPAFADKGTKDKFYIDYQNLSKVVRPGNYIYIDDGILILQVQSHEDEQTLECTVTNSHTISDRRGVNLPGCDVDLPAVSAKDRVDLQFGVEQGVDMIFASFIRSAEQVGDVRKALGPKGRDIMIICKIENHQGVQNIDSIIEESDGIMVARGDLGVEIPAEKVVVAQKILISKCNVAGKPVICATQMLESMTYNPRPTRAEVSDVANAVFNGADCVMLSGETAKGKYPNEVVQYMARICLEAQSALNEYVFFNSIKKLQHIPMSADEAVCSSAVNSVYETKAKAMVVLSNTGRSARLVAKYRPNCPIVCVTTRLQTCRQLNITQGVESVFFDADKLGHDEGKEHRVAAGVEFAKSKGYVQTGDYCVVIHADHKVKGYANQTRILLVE
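0.1 nM LmPK, 0.5 mM PEP, 0.1 mM ADP; 50 mM imidazole pH 7.2, 7 mM MgCl2, 50 mM KCl; 1 h RT. Kinase-Glo luminescence readout, normalized to no-enzyme (full inhibition) and uninhibited wells.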
SARS PLpro yeast-1 – SARS-CoV PLP inhibition in yeast; S. cerevisiae expressing SARS-CoV PLpro, growth rescue; Potency, µM (top dose mostly 32.9 µM), for inactives: at the highest dose activity, positive = growth rescue, actives largely listed as activators; 330,000 tested, 0.19% active; calls by dose curve; note: potency is the fitted concentration of half-maximal effect; 0% is about no effect; nearly all actives have a fitted effect of over 55% in size
NS1 function inh – inhibitors of influenza NS1 protein function; Potency, µM (top dose mostly 46.1 µM), inactives show at the top dose activity, positive = more growth; 270,000 tested, 0.4% active; AID 2326; calls by dose curve; note: potency is the fitted concentration of half-maximal effect; actives are rising curves; nearly all actives have a fitted effect of over 50% in size
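S. cerevisiae expressing influenza A NS1, grown in glucose, washed, then diluted 1:100 into pH 6.0 -URA galactose medium with 23 nl compound. Growth recovery read as OD600; NS1-free strain serves as control.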
Cycloheximide cs – affects cycloheximide protein synthesis inhibition readout, counter-screen. cell reporter, cycloheximide protein synthesis inhibition counterscreen. max response, %. 300,000 tested, 12% active; in the data active = max response mostly above about 13%, no sharp cut-off; inactive = mostly below about 14%; note: read at 38.3 µM for the half of the compounds with a filed dose; 0% is about no effect
SARS PLpro yeast-2 – Validates SARS-CoV PLpro inhibitor hits in yeast; shares compounds with SARS PLpro yeast-1; yeast expressing SARS-CoV PLpro, growth phenotype rescue; calls only; 1,000 tested, 19% active; AID 652038; call rule not given here
An asterisk follows results filed as active. Unless noted, calls come from the whole dose curve; as a rule, active = well fitted curve in the direction sought with a large enough effect; inconclusive = small, poorly fitted or top-dose-only effect, or another doubt; inactive = no such curve, though single readings can be large; an effect the other way counts as inactive or inconclusive.

CCCNC(=O)COC(=O)c1[nH]c(C)c(C(=O)OCC)c1C was read as TbPYK inhibitor -7%, Shiga inhibitor -8, LmPK inhibitor 1%, SARS PLpro yeast-1 6%, NS1 function inh 0% and Cycloheximide cs 7.
`Cc1ccc(S(=O)(=O)N2CCc3cc(C(=O)Nc4ccc(C)c(C)c4)ccc32)cc1` gave TbPYK inhibitor 2%.
`CC(C)C(=O)NC(c1ccccc1)c1cc([N+](=O)[O-])c2cccnc2c1O` (stereo unspecified) gave TbPYK inhibitor -7%, Shiga inhibitor -14, LmPK inhibitor 6%, SARS PLpro yeast-1 inconclusive, NS1 function inh 4%, Cycloheximide cs 1 and SARS PLpro yeast-2 inactive.
`OC(c1ccc(F)cc1)c1nc(-c2ccc(Cl)cc2)cs1` (stereo unspecified) gave TbPYK inhibitor 3%.
Screening COc1ccc(-c2ccc3c(N)c(C(=O)Nc4ccc(C)cc4C)sc3n2)cc1OC returned TbPYK inhibitor -10%.
For CCN(CC)C(=O)c1cccc(NC(=O)C2=COCCO2)c1 the results were TbPYK inhibitor 4%, SARS PLpro yeast-1 2.2µM* and SARS PLpro yeast-2 inactive.
For O=C(NCc1cccc(F)c1)Nc1nnc([C@H]2C[C@H](O)[C@@H](CO)O2)s1 the results were TbPYK inhibitor 2%.
Screening OC[C@H]1O[C@@](CO)(O[C@H]2O[C@H](CO)[C@@H](O)[C@H](O)[C@H]2O)[C@@H](O[C@H]2O[C@H](CO)[C@@H](O)[C@H](O)[C@H]2O)[C@@H]1O returned TbPYK inhibitor -5%.
`COc1ccc(CCNC(=S)NCc2cccs2)cc1OC` gave TbPYK inhibitor -1%, Shiga inhibitor -2, LmPK inhibitor -2%, SARS PLpro yeast-1 -1%, NS1 function inh 1% and Cycloheximide cs -1.
`CN1CCN=C(c2ccccc2)c2cc(Cl)ccc21` gave TbPYK inhibitor 0%.
`COc1ccc(NC(=O)Cn2c(CCC(=O)O)ccc2-c2ccccc2)cc1Cl` gave TbPYK inhibitor 13%.
Screening O=C(Cn1nc(Cl)nc1Cl)c1ccc2c(c1)OCCO2 returned TbPYK inhibitor -2%, Shiga inhibitor -7, LmPK inhibitor -2%, SARS PLpro yeast-1 11µM*, NS1 function inh -144%, Cycloheximide cs -2 and SARS PLpro yeast-2 inconclusive.
`COc1cccc(OC)c1Nc1nc(C)nc2c1nnn2Cc1ccccc1Cl` gave TbPYK inhibitor -2%, Shiga inhibitor 3, LmPK inhibitor 6%, SARS PLpro yeast-1 -2%, NS1 function inh 3% and Cycloheximide cs -1.
For CCC(=NNC(=O)c1ccc2c(c1)nc(C)n2CC)c1cc(F)ccc1O the results were TbPYK inhibitor 1%, SARS PLpro yeast-1 10µM* and SARS PLpro yeast-2 inactive.
For CNC(=S)N/N=C/C1=CCC2CC1C2(C)C (stereo unspecified) the results were TbPYK inhibitor 2%, Shiga inhibitor -2, LmPK inhibitor 0%, SARS PLpro yeast-1 13µM*, NS1 function inh -11%, Cycloheximide cs -6 and SARS PLpro yeast-2 active.
`O=C(NCCc1ccc(Cl)cc1)/C(=C/c1cccnc1)NC(=O)c1ccccc1` gave TbPYK inhibitor 1%, Shiga inhibitor 16, LmPK inhibitor -3%, SARS PLpro yeast-1 16µM*, NS1 function inh 5%, Cycloheximide cs -2 and SARS PLpro yeast-2 inactive.
`CCOc1ccc(C(=O)Nc2ccc(NC(=O)c3cccs3)cc2)cc1[N+](=O)[O-]` gave TbPYK inhibitor 2%, Shiga inhibitor -4, LmPK inhibitor -3%, SARS PLpro yeast-1 4µM*, NS1 function inh 6%, Cycloheximide cs 1 and SARS PLpro yeast-2 active.
`COc1cccc2cc(-c3nc(-c4ccc(Cl)cc4)cs3)c(=O)oc12` gave TbPYK inhibitor 0%.
For CC(=O)Nc1cccc(NC(=O)COc2ccc3c(c2)CCC3)c1 the results were TbPYK inhibitor 0% and SARS PLpro yeast-1 -10%.
`CC1CN(S(=O)(=O)c2cccc(C(=O)NCCc3ccc(S(N)(=O)=O)cc3)c2)CC(C)O1` (stereo unspecified) gave TbPYK inhibitor 3% and SARS PLpro yeast-1 -1%.
Screening COc1ccc(CC(=O)N2CCN(c3ccccc3OC)CC2)cc1 returned TbPYK inhibitor 3%, Shiga inhibitor -4, LmPK inhibitor -2%, SARS PLpro yeast-1 0%, NS1 function inh 1% and Cycloheximide cs -1.
Screening COC(=O)c1ccc(N2CCN(CCNC(=O)Nc3ccc(OC)cc3)CC2)cc1 returned TbPYK inhibitor 0%, Shiga inhibitor 6, LmPK inhibitor -2%, SARS PLpro yeast-1 inconclusive, NS1 function inh 13%, Cycloheximide cs 3 and SARS PLpro yeast-2 inactive.
`CCOC(=O)Cc1ccc(-c2ccccc2)cc1` gave TbPYK inhibitor -6%.
Screening CCN1CCN(c2cc(-c3ccc(F)cc3)c3c(n2)CCCCCC3)CC1 returned TbPYK inhibitor -6%.
`Cn1c(SCC(=O)CC(=O)Nc2ccccc2)nnc1-c1ccc(O)cc1` gave TbPYK inhibitor -4%, Shiga inhibitor 2, LmPK inhibitor 3%, SARS PLpro yeast-1 2%, NS1 function inh inconclusive and Cycloheximide cs -2.
O=C(/C=C/c1ccccc1Cl)c1ccccc(=O)c1O was read as TbPYK inhibitor -10%, Shiga inhibitor 89*, LmPK inhibitor -1%, SARS PLpro yeast-1 inconclusive, NS1 function inh -55%, Cycloheximide cs 65* and SARS PLpro yeast-2 active.
`Cc1cccc(-n2ncc3c(N4CCCC(C)C4)ncnc32)c1` (stereo unspecified) gave TbPYK inhibitor -7%.
Cn1c(=O)c2c(nc(SCc3nc(N)nc(N4CCCCC4)n3)n2C)n(C)c1=O was read as TbPYK inhibitor 6%, Shiga inhibitor -18, LmPK inhibitor -4%, SARS PLpro yeast-1 inconclusive, NS1 function inh 11%, Cycloheximide cs -6 and SARS PLpro yeast-2 inactive.
